# Bioassay records as filed in PubChem BioAssay.
# HepG2 viability = counter-screen for TGF-b inhibitors: cytotoxicity in HepG2 cells | HepG2 CAGA-GFP viability, ATP luminescence, 18 h | Potency, µM (doses to about 46.1 µM), without a hit: at the highest dose activity change, negative = cytotoxicity, actives largely listed as cytotoxic | 0.76% of 410,000 active | AID 588856; further: potency means the concentration at half of the fitted maximal effect
#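 HepG2 CAGA-GFP cells (1000/well, DMEM with 1% FBS) received compound, then TGF-beta at 500 pg/mL final, and were incubated 18 hours at 37 degrees C. Viability was read by CellTiter-Glo luminescence. Media-only wells were set as complete cell-killing and DMSO as no toxicity.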
# TGFb inhibitor = TGF-b pathway inhibition; HepG2 CAGA-GFP TGF-b/SMAD3 reporter, GFP fluorescence, 18 h; TGF-beta stimulated, 500 pg/mL final; Potency, µM (top dose mostly 46.1 µM), without a hit: at the top dose activity, negative = inhibition, hits mostly inhibitors; 1.2% of 410,000 active; further: potency means the concentration at half of the fitted maximal effect; on the % scale 0 is the no-effect control and ±100 the full control effect; nearly all actives have a fitted effect of over 65% in size
#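 HEPG2 CAGA-GFP, 1000 cells/well; 2 h settle, 37 C; cpd via pin tool; TGF-b 500 pg/mL final; 18 h, 37 C; GFP imaging ex488/em500-530; %Activity normalised to -TGF-b and +DMSO controls; CRC fit, curve class.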
# TDP1 block = blocks human tyrosyl-DNA phosphodiesterase 1 | Q9NUW8 | recombinant TDP1, AlphaScreen DNA substrate cleavage | Potency, µM (doses to about 130 µM), without a hit: top-dose activity change, negative = inhibition, most hits filed as inhibitors | 0.28% of 350,000 active; further: potency means the concentration at half of the fitted maximal effect; on the % scale 0 is the no-effect control and ±100 the full control effect; nearly all actives have a fitted effect of over 40% in size
# Target sequence (Q9NUW8 whole entry, looked up): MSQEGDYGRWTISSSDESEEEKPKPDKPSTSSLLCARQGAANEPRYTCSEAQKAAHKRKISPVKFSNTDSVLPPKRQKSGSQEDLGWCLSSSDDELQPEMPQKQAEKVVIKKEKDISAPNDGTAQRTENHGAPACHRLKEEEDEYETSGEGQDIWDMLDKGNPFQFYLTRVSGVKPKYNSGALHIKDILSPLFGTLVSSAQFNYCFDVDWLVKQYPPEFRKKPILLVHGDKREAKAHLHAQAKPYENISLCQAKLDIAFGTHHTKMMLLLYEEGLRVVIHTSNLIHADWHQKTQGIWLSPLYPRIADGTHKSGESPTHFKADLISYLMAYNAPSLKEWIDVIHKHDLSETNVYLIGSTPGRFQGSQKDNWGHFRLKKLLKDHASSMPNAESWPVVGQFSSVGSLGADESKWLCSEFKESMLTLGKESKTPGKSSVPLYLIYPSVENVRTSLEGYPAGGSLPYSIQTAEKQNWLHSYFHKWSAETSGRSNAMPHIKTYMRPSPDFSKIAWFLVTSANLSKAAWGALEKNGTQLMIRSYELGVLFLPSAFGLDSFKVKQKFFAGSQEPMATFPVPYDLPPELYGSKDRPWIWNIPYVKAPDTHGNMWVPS
#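 E. coli-derived human Tdp1, 1 nM final. Cpd preinc 15 min RT; substrate 15 nM final, 5 min RT; AS bead mix 10 ug/ml final, 10 min RT. Signal loss = tyrosine-FITC cleavage. No-enzyme wells = max signal.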
# IL1B secr inh = blocks inflammasome-driven IL-1 beta release | THP-1 LPS/ATP IL-1B secretion, AlphaLISA, 16 h; stronger effect = lower value | activity change, % at 57.5 µM | 4.7% of 360,000 active | AID 743279; in the data active means activity change below about -50%; inconclusive means mostly about -30% to -49%; further: on the % scale 0 is the no-effect control and ±100 the full control effect
#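 THP-1 cells pretreated 1 hr with compounds (up to 57.5 uM final), then stimulated with LPS (250 ng/mL final) plus ATP (1.25 mM final); secreted IL-1B measured by AlphaLISA after 16 hr, decreased signal indicating inhibition.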
# TDP1 cell noCPT = qHTS for Inhibitors of human tyrosyl-DNA phosphodiesterase 1 (TDP1): qHTS in cells in absence of CPT. 15% of 420,000 active. Potency, µM (titrated, usually from 46.2 µM), inactives show top-dose activity change, negative = growth inhibition, most hits filed as inhibitors. DT40 Tdp1-/- hTDP1 cells, no CPT, ATP luminescence, 48 h; further: potency means the concentration at half of the fitted maximal effect; on the % scale 0 is the no-effect control and ±100 the full control effect; nearly all actives have a fitted effect of over 55% in size
#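 DT40 Tdp1-/-;hTDP1 cells, no CPT (DMSO vehicle only), 400 cells/well; compounds pin-transferred; ≥48 hr, 37 °C; CellTiter-Glo 30 min RT dark, luminescence read.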
# TDP1 cell CPT = DT40-hTDP1 cell growth loss with CPT; chicken DT40 Tdp1-/-;hTDP1 cells + 20 nM CPT, ATP luminescence, 48 h; Potency, µM (top dose mostly 46.2 µM), for inactives: at the top dose activity change, negative = growth inhibition, actives largely listed as inhibitors; 12% of 420,000 active; AID 686979; further: potency means the concentration at half of the fitted maximal effect; on the % scale 0 is the no-effect control and ±100 the full control effect; nearly all actives have a fitted effect of over 55% in size
#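 Chicken DT40 Tdp1-/- cells complemented with human TDP1, 400 cells/well, exposed to compounds plus 20 nM camptothecin for at least 48 h at 37 C; viability read as ATP content by CellTiter-Glo luminescence.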
# * marks the source's active call; other numbers are inactive results; ? = inconclusive; / = no result given; [ ] = dose if it differs, or a comment. Most compounds without a hit are left out; they make up all but 19% or so of the library. Unless noted, the call rests on the fitted dose curve; in most records, active means well fitted curve in the direction sought with a large enough effect; inconclusive means small, poorly fitted or top-dose-only effect, or another doubt; inactive means no such curve, though single readings can be large; an effect the other way counts as inactive or inconclusive.
SMILES,HepG2 viability,TGFb inhibitor,TDP1 block,IL1B secr inh,TDP1 cell noCPT,TDP1 cell CPT
COCCn1c(=O)c(-c2ccccc2)nc2cnc(Oc3ccc(OC)cc3)nc21,/,/,/,/,-19%,?
Cc1ccc2c(/C=C/c3c[nH]c4ccccc34)ccnc2c1C,-47%,?,/,/,-103%,-125%
CC=C1COC(C(=O)NCCOCCO)(C(F)(F)F)C=C1C=C(C)C (centres undefined),-21%,?,5%,/,/,/
COC(=O)[C@@]12C[C@@H](CC(=O)NCCc3ccccc3OC)C(=O)N(Cc3ccccc3)C1=CCC(C)(C)C2,/,/,/,?,?,21µM*
O=C(CS(=O)(=O)c1cccc2nsnc12)NCc1ccccc1,6%,-4%,1%,/,4%,-11%
CCc1nn(CC(=O)NC(C)CC)c(=O)c2cc3occc3n12 (centres undefined),5%,?,0%,/,-13%,-14%
O=C(CNc1ccccc1)N/N=C/c1ccc([N+](=O)[O-])o1,11µM*,?,-5%,?,7.3µM*,10µM*
CCN1C(=O)[C@H]2[C@H]3[C@H](O)[C@H](O)C/C(=N/NC(=O)OCc4ccccc4)[C@@H]3CC[C@@H]2C1=O,/,/,7%[21 µM],/,/,/
Cc1ccc(-c2ccc(CN3C(CC(C)C)C(=O)N(Cc4cn(CCC5OCCO5)nn4)CCS3(=O)=O)cc2)cc1 (centres undefined),11µM*,22µM*,/,-21,13µM*,15µM*
CCOC(=O)c1ccc(NC(=O)c2nc[nH]c2C(=O)N2CCc3ccccc3C2)cc1,0%,19%,5%,-11,13µM*,12µM*
COc1ccc(CNC(=O)COC(=O)c2c(NC(C)=O)sc(C)c2C)cc1,5%,4%,1%,0,-20%,?
Cc1cccc(C(=O)NN/C=C/C(=O)c2ccccc2)c1,4%,?,3%,70,26µM*,?
Cc1cc(C)cc(NC(=O)CN2C(=O)COc3ccc(S(=O)(=O)Nc4ccccc4)cc32)c1,-32%,?,3%,/,-19%,-24%
COc1ccc2cc3cc(C(=O)NCc4ccco4)oc3nc2c1,-18%,-18%,50µM*,-13,?,?
COc1ccccc1N1CCN(C(=O)c2sc3nc(-c4ccc(F)cc4)cn3c2C)CC1,-16%,-30%,7%,?,16µM*,23µM*
CC1CCN(S(=O)(=O)c2ccc3c(ccc(=O)n3CC(=O)NCc3ccccc3Cl)c2)CC1,-31%,-31%,0%,/,?,18µM*
CCOc1ccccc1NC(=O)CSc1cc(=O)n(CC)c2ccccc12,-11%,-20%,6%,/,?,?
O=C(CSc1ccc(Cl)cc1)Nc1cccc(-c2nc3ncccc3o2)c1,1%,10%,0%,?,18µM*,?
Cc1ccc(Cl)cc1N1CCN(C(=O)c2ccccc2SCC(=O)N2CCCC2)CC1,-23%,?,3%,-1,8.2µM*,21µM*
CCC(=O)N1c2ccccc2CC1C(=O)NCCN1CCN(c2cccc(C)c2C)CC1 (centres undefined),-11%,7%,1%,/,?,23µM*
N#C/C(N=Nc1ccccc1O)=N\Nc1ccccc1O,-67%,?,17%,?,23µM*,21µM*
Cc1ccc(S(=O)(=O)n2cc(-c3ccccc3)c3ccccc32)cc1,11%,?,0%,69,2.3µM*,3.7µM*
